Molecules are shown by their SMILES. Screen size: about 330,000 compounds; about 1,300 (0.39%) were called active. The list comes from a sample in which actives are over-represented; it also holds similar structures and randomly drawn compounds. Unmarked numbers belong to inactive results.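 The calls were made as follows: active = percent inhibition above a cutoff equal to the mean of all tested compounds plus 3 SD (cut at about 15% in these data); inactive = the rest.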

For this test, the target named is Protein-arginine deiminase type-4 (Homo sapiens) (UniProt Q9UM07). The test is described as follows: human PAD4 inhibitors, primary screen, biochemical, fluorescence polarization, 1536-well format (AID 485272).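 Also: 0% = PAD4 with RCA probe and DMSO and 100% = probe without PAD4.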 The conditions noted are these: recombinant PAD4, RCA probe fluorescence polarization; at 6.36 µM; stronger effect = higher value. On the technique in general: In fluorescence polarisation assays a small probe gives low polarisation when free and higher when bound to something large.
Protein-arginine deiminase type-4 (Homo sapiens), sequence (Q9UM07 whole entry, looked up): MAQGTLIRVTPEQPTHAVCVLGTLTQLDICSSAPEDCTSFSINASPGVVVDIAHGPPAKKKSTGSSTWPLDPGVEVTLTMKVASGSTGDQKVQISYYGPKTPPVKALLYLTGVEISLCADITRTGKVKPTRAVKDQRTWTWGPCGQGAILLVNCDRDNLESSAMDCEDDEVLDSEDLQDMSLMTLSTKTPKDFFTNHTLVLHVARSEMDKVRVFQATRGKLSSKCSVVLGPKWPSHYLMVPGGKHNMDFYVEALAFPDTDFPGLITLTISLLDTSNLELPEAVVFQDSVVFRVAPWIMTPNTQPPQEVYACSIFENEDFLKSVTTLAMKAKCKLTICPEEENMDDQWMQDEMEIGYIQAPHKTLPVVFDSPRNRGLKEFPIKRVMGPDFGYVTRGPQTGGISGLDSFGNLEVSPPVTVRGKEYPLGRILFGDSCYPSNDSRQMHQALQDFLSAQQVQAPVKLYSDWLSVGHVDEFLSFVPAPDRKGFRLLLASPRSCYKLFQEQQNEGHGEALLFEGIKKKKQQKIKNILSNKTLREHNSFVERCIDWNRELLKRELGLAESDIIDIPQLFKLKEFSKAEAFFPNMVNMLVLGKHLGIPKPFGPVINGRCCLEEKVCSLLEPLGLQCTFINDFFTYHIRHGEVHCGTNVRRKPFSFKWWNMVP
The inhibition is the relative decrease from the control value, in per cent. Turning to `Cc1ccc(N=C2NC(=O)c3cccc([N+](=O)[O-])c32)cc1`, the inhibition is -1.46%.

Consider `O=Cc1c(NCCc2cccc(F)c2)c2ccccc2[nH]c1=O`, for which the inhibition is -4.74%.

Take `CCOc1c(Br)cc(/C=C2\C(=O)N(CCC#N)N=C2C)cc1OC`: the inhibition was 57.8% (active).

Turning to `O=C(CN1CCCCCC1)Nc1ccc(Br)cc1Br`, the inhibition was 129% (active).

Consider `O=C(CN1C(=O)CCS(=O)(=O)c2ccccc21)NCc1ccc(F)cc1`, for which the inhibition is -1.88%.

Consider `N/C(=N\OC(=O)CC1CCCCC1)c1ccccc1`, for which the inhibition is -1.21%.

With `Cc1[nH][nH]c(=O)c1C(c1ccc(-c2ccc(Cl)cc2)o1)c1c(C)[nH][nH]c1=O`, the inhibition is 20.2% (active).

`CN(C)S(=O)(=O)c1cccc(-c2nn(-c3ccccc3)cc2/C=C2\SC(=S)N(CC(=O)O)C2=O)c1`: the inhibition was 29.1% (active).

For the compound `CCCCNC(=O)Nc1c(C)cc(SC#N)cc1C`, the inhibition is 39.1% (active).

`CCC(CO)Oc1cc(NCc2ccccc2)c2ncn(C3CCCC3)c2c1` (centres undefined): the inhibition is -6.94%.

Consider `O=C(O)c1ccc(COc2c(F)c(F)cc(F)c2F)o1`, for which the inhibition was -4.92%.

Regarding `CCCC1=Nc2cc(C(=O)NCc3ccco3)ccc2Sc2ccccc21`, the inhibition is -2.78%.

`O=C(CN1CCCCCC1)Nc1ccc(Cl)cc1F`: the inhibition is -5.26%.

On to `COc1ccc(-c2nc(CS(=O)CC(=O)NCc3ccccc3)c(C)o2)cc1OC` (centres undefined), for which the inhibition was 6.4%.

Consider `CCOC(=O)c1ccc(NNC(C)=O)c([N+](=O)[O-])c1`, for which the inhibition was -2.2%.

On to `CCN1CC=C2C(C#N)=C(N)C(C#N)(C#N)[C@H](c3ccoc3)[C@H]2C1`, for which the inhibition is 30.4% (active).

`C=CCN(C(=O)Nc1ccc2c(c1)nc(C)n2C)c1ccccc1`: the inhibition was 2.79%.

In the case of `Cc1nn(C(=O)c2ccoc2C)c(N)c1-c1ccccc1`, the inhibition is 17.4% (active).

For the compound `COc1ccc(OCc2ccc(-c3nc4ccccc4c(=O)n3N)o2)cc1`, the inhibition was 1.08%.

Take `Cc1nc(Cl)c2oc3ccccc3c2n1`: the inhibition was 15.3% (active).

For `COc1cnn(-c2ccc([N+](=O)[O-])cc2)c(=O)c1Cl`, the inhibition is 3.88%.

Consider `COc1ccc(OC)c(CNC(=O)C2CCCN(c3nc4ccccc4o3)C2)c1` (centres undefined), for which the inhibition was 0.33%.

For the compound `CCOC(=O)N1CCC(c2cc(=O)n(-c3ccccc3)[nH]2)CC1`, the inhibition is 55.1% (active).

As for `CC(C)=C1C2CCC1C1C(=O)N(NC(=O)c3ccco3)C(=O)C21` (centres undefined), the inhibition is -4.39%.

In the case of `Cc1ccc(C2CC(c3cccc(NS(C)(=O)=O)c3)=NN2S(C)(=O)=O)cc1` (centres undefined), the inhibition was -2.1%.

As to `COc1ccccc1CNC(=O)C1CCN(c2nc3ccccc3o2)CC1`, the inhibition is 23% (active).

As to `CCOC(=O)c1c(N)nn(C(=O)c2ccccc2)c1-c1ccccc1`, the inhibition is -9.18%.

Consider `CC(NCCO)C(=O)C12CC3CC(CC(C3)C1)C2` (centres undefined), for which the inhibition is -1.18%.

As for `CC(=O)C(C)n1cnc2scc(-c3ccc(C)cc3)c2c1=O` (centres undefined), the inhibition is -5.08%.

For `COc1ccc(/C=C(\NC(=O)c2ccc(OCC(C)C)cc2)C(=O)OCc2ccco2)cc1`, the inhibition is 1.51%.

On to `CCC(CO)Oc1cc(NC(=O)c2ccc(Cl)cc2)c2ncn(C(C)C)c2c1` (centres undefined), for which the inhibition is -2.59%.

Take `COc1ccccc1N1CC(C(=O)NCCN2C(=O)S/C(=C\c3cccnc3)C2=O)CC1=O` (centres undefined): the inhibition is 1.63%.

For the compound `CC(=O)c1ccc(S(=O)(=O)NCc2nnnn2-c2ccccc2)cc1`, the inhibition is 7.61%.

With `CCc1ccc(OC(C)C(=O)Nc2ccc(S(=O)(=O)Nc3cc(C)on3)cc2)cc1` (centres undefined), the inhibition is -0.06%.

With `COCC(C)n1c(C)cc(C(=O)CSc2cc(C)c3ccccc3n2)c1C` (centres undefined), the inhibition was -0.49%.

Regarding `Cc1ccc(-c2cc(C(=O)NCc3cn(C)nc3C)c3cc(Br)ccc3n2)cc1`, the inhibition is 2.48%.

As for `c1ccc2c(C[n+]3csc4ccccc43)cccc2c1`, the inhibition was 58.5% (active).

Take `CCOc1ccc(C(c2c(C)[nH][nH]c2=O)c2c(C)[nH][nH]c2=O)cc1OCC`: the inhibition is -2.1%.

As to `CCOc1ccc(Br)cc1S(=O)(=O)Nc1ccc(C(=O)OC(C)C(=O)N(C)c2ccccc2)cc1` (centres undefined), the inhibition was 2.93%.

Regarding `Cc1cc(C)c2c(Cn3ccnc3)cc(=O)oc2c1`, the inhibition is -4.75%.

`COc1cccc(-c2nc(CS(=O)CC(=O)NCc3ccc(F)cc3)c(C)o2)c1` (centres undefined): the inhibition is 0.77%.

On to `O=C(NCCCN1CCN(c2ccc(F)cc2)CC1)Nc1ccc([N+](=O)[O-])cc1`, for which the inhibition is -8.31%.

With `COC(=O)c1noc(C)c1-c1ccnn1C(=O)c1ccc(Cl)cc1`, the inhibition was -7.73%.

With `CCCc1cc(=O)[nH]c(SCC(=O)Nc2ccc(S(=O)(=O)N3CCCC3)cc2)n1`, the inhibition was 5.78%.

As to `CCCCNC(=O)CCNC(=O)c1ccc(C(C)(C)C)cc1`, the inhibition is 2.29%.

On to `CC(C)c1nc(CNC(=O)CC2C(=O)NCCN2Cc2ccoc2)cs1` (centres undefined), for which the inhibition was 5.06%.

For the compound `O=C(COc1cccnc1[N+](=O)[O-])Nc1ccc(Cl)cc1F`, the inhibition was -3.69%.

Take `Cc1cc(C)cc(NC(=O)CN2C(=O)c3ccccc3C2=O)c1`: the inhibition is 4.21%.

On to `Oc1ccc(N=Cc2c(O)ccc3ccccc23)cc1`, for which the inhibition was 69.9% (active).

Consider `COCCNC(=O)Nc1ccc2nc(-c3ccco3)c(-c3ccco3)nc2c1`, for which the inhibition is 22% (active).

Consider `COc1cccc(NC(=O)C2c3cc(OC)c(OC)cc3C(=O)N(C)C2c2cccnc2)c1` (centres undefined), for which the inhibition is 69.3% (active).

As for `C[N+](C)(C)CCOP(=O)([O-])OC[C@H](O)CO`, the inhibition was 0.71%.

Turning to `Clc1ccc(-c2cc(COc3ccccc3)no2)cc1Cl`, the inhibition was -0.83%.

Regarding `O=C(CN1CCCCCC1)Nc1ccc(Br)cc1[N+](=O)[O-]`, the inhibition is 0.42%.

As to `O=C(Nc1ccc2oc(-c3ccccc3F)nc2c1)c1ccco1`, the inhibition is -5.36%.

Turning to `COc1ccccc1C1C(C#N)=C(N)Oc2c1c(-c1ccccc1)nn2-c1ccccc1` (centres undefined), the inhibition was 33.4% (active).

Consider `CC1(C)N=C(c2ccccn2)C(C)(C)N1O`, for which the inhibition is -1.6%.

As for `COc1cc(C(F)(F)F)nc2c(Br)c(C(C)(C)C)nn12`, the inhibition was -1.55%.

On to `COC(=O)CCCC1=CC2=CC(=O)C(C)(OC(=O)c3cccs3)C(=O)C2=CN1CC1CC1` (centres undefined), for which the inhibition is 18.5% (active).

With `CCc1ccc(NC(=O)NC(C)c2ccc3c(c2)OCO3)cc1` (centres undefined), the inhibition was -1.12%.

For the compound `COc1ccc(-c2cn3ccc(C)cc3n2)cc1`, the inhibition is -3.72%.

On to `O=C1COc2ccc(S(=O)(=O)Nc3ccc(OC(F)(F)F)cc3)cc2N1`, for which the inhibition was -0.73%.

Turning to `COc1ccc2cc(C(=O)NCC3CCCO3)[nH]c2c1` (centres undefined), the inhibition is -4.37%.

For the compound `CCCCNC(=O)C1(c2ccc(OC)cc2)CCOCC1`, the inhibition was 26.1% (active).

Regarding `COc1ccc(S(=O)(=O)N2CCOCC2)cc1NC(=O)CSc1nnc(NC2CC2)s1`, the inhibition was -2.8%.

Take `CS(=O)(=O)N(CC(=O)N1CCN(c2ccc(F)cc2)CC1)C1CCCCC1`: the inhibition is -2.55%.

Regarding `COc1ccccc1C(=O)N/C(=C/c1ccc2c(c1)OCO2)C(=O)Nc1cccc(C(=O)O)c1`, the inhibition was 4.24%.

In the case of `COCCCNC(=S)N1CCCC(c2nc3cc(C)c(C)cc3[nH]2)C1` (centres undefined), the inhibition was -0.08%.

For the compound `O=C(NNC(=O)c1cccc(S(=O)(=O)Nc2ccc(Cl)cc2)c1)c1ccc(=O)[nH]c1`, the inhibition was 0.33%.

As for `O=S(=O)(Cc1cc(Cl)nc(-c2cccnc2)n1)c1ccccc1`, the inhibition was -1.95%.

Consider `Cc1nnsc1S(=O)(=O)Cc1ccccc1Cl`, for which the inhibition was -3.79%.

Consider `Cc1cc(C)n(-c2nnc(C)n2NC(=O)c2cccc(Cl)c2)n1`, for which the inhibition was -3.56%.

Consider `C=CCN1C2CCCC1CC(NC(=S)Nc1cccc(OC)c1)C2` (centres undefined), for which the inhibition is 3.98%.

For `Cc1cc(O)ccc1-c1cnc2ccccc2n1`, the inhibition was 28.5% (active).

`O=C(Cc1ccc2c(c1)CCCC2)Nc1ccccc1Cl`: the inhibition is 1.33%.

As for `Cc1c(NC(=O)Nc2ccccc2Cl)sc(=S)n1C`, the inhibition is -3.79%.

For `O=C(CSc1nc2ccccc2c(=O)n1Cc1ccc(F)cc1)NCC1CCCO1` (centres undefined), the inhibition was -1.2%.

`CNC(=S)NNC(=O)c1cccn(Cc2ccccc2)c1=O`: the inhibition was -2.2%.

In the case of `COC(=O)c1cc(NC(=O)c2cc(C(C)(C)C)nn2Cc2cccc(C)c2)ccc1N1CCOCC1`, the inhibition is 2.9%.

In the case of `COc1ccc([C@H]2CC(=O)C=C(c3ccc(CO)cc3)C2)cc1`, the inhibition is 1.09%.

For the compound `COc1ccc(S(=O)(=O)N(CC(=O)NCc2ccco2)c2ccc(F)cc2)cc1`, the inhibition was -1.25%.

Take `COc1ccc(C(=O)Nc2nc(-c3ccc(S(=O)(=O)N4CCOCC4)cc3)cs2)cc1`: the inhibition is 17.5% (active).

Turning to `CCOC(=O)c1c(C)[nH]c(C2=NNC(=NC(C)COC)SC2)c1C` (centres undefined), the inhibition was -4.38%.

With `N#CCCN(C(=O)COC(=O)C1CCN(c2ccc(C(F)(F)F)cn2)CC1)c1ccc(F)cc1`, the inhibition was -2.71%.

On to `Cc1cccc(CN2CCN(Cc3cnn(-c4ccccc4F)c3)CC2CCO)n1` (centres undefined), for which the inhibition was 8.78%.

With `Cc1cc(N=Nc2ccc3ccccc3c2)ccc1O`, the inhibition is 1.91%.

Regarding `COc1ccc(C)cc1Nc1nc(C)nc2c1oc1ccccc12`, the inhibition is 1.33%.

For the compound `CC(C)Oc1ccc(S(=O)(=O)N2CCOCC2)cc1NC(=O)C1CSC2(C)CCC(=O)N12` (centres undefined), the inhibition is -1.2%.

Take `CN1CCN(S(=O)(=O)c2ccc(NC(=O)C3CCCO3)cc2)CC1` (centres undefined): the inhibition was 2.71%.

Take `Cc1c(C(=O)Nc2cccc(Cl)c2)cn2c(nc3ccccc32)c1C#N`: the inhibition is -8.49%.

On to `Cc1cc(NS(=O)(=O)c2ccc(NC(=S)NC(=O)c3ccc(F)cc3Cl)cc2)no1`, for which the inhibition is -2.99%.

With `Oc1ccc(-c2[nH]ncc2-c2nc3ccccc3s2)c(O)c1`, the inhibition was 3.22%.

In the case of `COc1ccc(-n2c(C)cc(C(=O)CN3C(=O)NC4(CCc5ccccc54)C3=O)c2C)cc1` (centres undefined), the inhibition was 1.38%.

On to `Cc1nc2ccccc2nc(C)c1=NOCc1ccc(Cl)cc1Cl`, for which the inhibition was -3.19%.

Values taken from PubChem BioAssay AID485272 (The Scripps Research Institute Molecular Screening Center, 2010).
